From PubChem BioAssay (NCI) come the findings set out here.

Structures are written as SMILES. Compounds without any hit were thinned out: in the full panel of roughly 83,000, 20% have a hit.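 Testing used 96-well plates and a 48-hour single-concentration exposure. Example: -40 means 40% of the starting cells died.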 Calls of active or inactive are those of the source. How the source made its calls: active means growth percent below 10; inactive means the rest.

This assay deals with UACC-62 melanoma. As to the kind of experiment: NCI-60 one-dose screen, 48 h (100 = growth as untreated, 0 = no growth, -100 = all killed). Conditions: 10 µM unless noted.
As to `C[C@H]1[C@H](C)CC[C@]2(C(=O)NCC#CCN3CCN(C)CC3)CC[C@]3(C)C(=CC[C@@H]4[C@@]5(C)Cc6c([nH]c7ccccc67)C(C)(C)[C@@H]5CC[C@]43C)[C@H]12`, the growth was 101% (inactive).
Next, `N#Cc1c(NCc2ccccc2I)sc2c1CCCCC2`: 69.5% (inactive).
Under `CN1C(=O)NC(c2ccc3c(c2)OCO3)C=C1c1ccccc1` (centres undefined) stands 89.8% (inactive); under `COc1cc(/C=C\C(=O)O)ccc1OCc1ccccc1`, 93.2% (inactive).
As for `CCN(CC)c1ccc(/C=N/NC(=O)CSc2nc3ccccc3c(=O)n2Cc2ccc(S(N)(=O)=O)cc2)c(O)c1`, the growth is 6.51% (active).
Next, `Cc1ccc(S(=O)(=O)NNC(=O)/C(=C\c2ccc(Cl)cc2)c2nc3ccccc3s2)cc1`: 80.7% (inactive); `CCOC(=O)[C@@H]1CCCN(S(=O)(=O)c2ccc(S(=O)(=O)N(CC)CC)c(F)c2)C1`: 59.4% (inactive); `Cc1ccc(CNc2c3ccccc3nc3cc(NC(=O)CCN4CCCC4)ccc23)cc1`: 36.1% (inactive).
Under `COc1ccc(CC(C)=C(c2ccc(OCCN3CCCCCC3)cc2)c2ccc(OCCN3CCCCCC3)cc2)cc1` stands -97.1% (active); under `CCCCNC(=O)Oc1ccc(/C(=C(\C)c2ccccc2)c2ccc(OCCN3CCCCC3)cc2)cc1`, 41.8% (inactive); under `Cn1c2ccccc2c2c3c(c4c5ccccc5n(C)c4c21)C(=O)OC3`, 88.6% (inactive).
Under `CNC(=O)c1cc(Cn2nc(C)c(NC(=O)Nc3ccc(Cl)c(C(F)(F)F)c3)c2C)ccn1` stands 93.7% (inactive); under `O=C(Nc1ccc(NC(=O)c2cc(=O)[nH]c3ccccc23)cc1)Nc1cccc(Cl)c1`, 84.6% (inactive).
Regarding `COc1ccc(C(=O)CSc2nc(-c3cc(OC)ccc3OC)cc(-c3ccc(Cl)cc3)c2C#N)cc1`, the growth is 16.8% (inactive).
With `Cc1cc(C)c(S(=O)(=O)Oc2ccccc2[N+](=O)[O-])c(C)c1`, the growth was 24.5% (inactive).
Under `O=C(CCN1CCCC1)Nc1ccc2c(NCc3ccccc3)c3ccccc3nc2c1` stands -16.1% (active).
Next, `CCN(CC)c1ccc(/C=N/NC(=O)CSc2nc3ccccc3c(=O)n2CCc2ccc(S(N)(=O)=O)cc2)c(O)c1`: 15.5% (inactive).
Under `O=C(CSc1nc2sc3c(c2c(=O)n1-c1ccc(Cl)cc1)CCCC3)Nc1nc(-c2cccc(Br)c2)cs1` stands 85.1% (inactive).
`COc1ccc(C(C)=O)c(OC)c1`: the growth is 96.1% (inactive).
Turning to `COc1cccc(-c2nc3occn3c2-c2ccnc(NCCCNS(=O)(=O)c3ccc(C(F)(F)F)cc3)n2)c1`, the growth was 67.3% (inactive).
Next, `C=C1C(=O)O[C@H]2[C@H]1CC/C(C(=O)NCCCCCNC(=O)/C1=C/CC[C@@]3(C)O[C@H]3[C@H]3OC(=O)C(=C)[C@@H]3CC1)=C\CC[C@@]1(C)O[C@@H]21`: 97.9% (inactive).
Under `C=C1C(=O)O[C@H]2[C@H]1CC/C(COC(=O)NCc1c[nH]c3ccc(F)cc13)=C\CC[C@@]1(C)O[C@@H]21` stands -75.1% (active); under `Cc1cc2nc3c4cccc(O)c4n(CCN(C)C)c3nc2cc1C`, 49.5% (inactive); under `O=C(Cc1ccccc1)NNc1nc(Cl)nc(N2CCN(C(c3ccccc3)c3ccccc3)CC2)n1`, 91.9% (inactive).
